Sampled rows, rich in hits. Any-hit rate of the full collection: about 8%.
MCF10A rereplic – A quantitative high throughput screen for small molecules that induce DNA re-replication in MCF 10a normal breast cells; 350,000 tested, 2.9% active; MCF 10A DNA re-replication, Hoechst nuclear intensity, 48 h; Potency, µM (titrated, usually from 46.1 µM), for the others: at the top dose activity, positive = re-replication, hits mostly activators; note: % of control where 0% means no effect; nearly all actives have a fitted effect of over 50% in size
HT1080NT lethal – qHTS for induction of synthetic lethality in tumor cells producing 2HG: qHTS for the HT-1080-NT fibrosarcoma cell line; HT-1080-NT fibrosarcoma viability, CellTiter-Glo ATP luminescence, 48 h; 360,000 tested, 1.6% active; Potency, µM (series often up to 46.1 µM), without a hit: top-dose activity, negative = less viability, actives largely listed as cytotoxic;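 note: NT is the 2HG producing partner of a matched IDH1 knockdown line; 0% = DMSO-treated cells and -100% = media-only wells without cells; nearly all actives have a fitted effect of over 55% in size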
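HT-1080-NT fibrosarcoma cells (2HG-overproducing), 750 cells/well in RPMI with 5% FBS, dosed after 2 h and incubated 48 h at 37C. CellTiter-Glo luminescence normalized to DMSO and no-cell wells; concentration-response curves fitted and classed.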
HT1080 IDH1KD tx – qHTS for induction of synthetic lethality in tumor cells producing 2HG: qHTS for the HT-1080-IDH1KD cell line; AID 686971, 2013; HT-1080 IDH1 knockdown viability, ATP luminescence, 48 h; Potency, µM (titrated, usually from 46.1 µM), for the others: at the highest dose activity, negative = toxicity, hits mostly cytotoxic; 360,000 tested, 2% active;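 note: 0% = DMSO wells and -100% = cell-free medium wells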
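IDH1KD HT-1080 cells, 750/well, RPMI + 5% FBS; compound pinned after 2 h settling; 48 h, 37 °C; CellTiter-Glo luminescence; % activity normalised to DMSO and no-cell wells; curves fitted, classed by r2 and efficacy.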
KB-V1 cytotox – qHTS assay for MDR1-selective chemotherapeutics: Primary screen using the drug-selected MDR subline cells KB-V1. Potency, µM (highest dose often 46.1 µM), actives largely listed as cytotoxic. 400,000 tested, 3.4% active. AID 1347076, 2019. KB-V1 MDR cells viability, CellTiter-Glo, 72 h; note: % is set by controls: 0 for no effect and ±100 for the full control effect; nearly all actives have a fitted effect of over 60% in size
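KB-V1 MDR subline cells in DMEM (phenol-red free, 10% FBS) exposed to compounds in qHTS concentration series for 72 h at 37 degrees C. Viability read by CellTiter-Glo luminescence; concentration-effect curves fitted after normalization and correction.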
SW480 rereplic – A quantitative high throughput screen for small molecules that induce DNA re-replication in SW480 colon adenocarcinoma cells. SW480 DNA re-replication, Hoechst DNA content imaging, 48 h. Potency, µM (titrated, usually from 46.1 µM), for inactives: top-dose re-replication activation, actives largely listed as activators. 340,000 tested, 1.8% active; note: % of control where 0% means no effect; nearly all actives have a fitted effect of over 55% in size
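Treated cells incubate 48 hr (37 C, 5% CO2), are stained 40 min with Hoechst, and nuclear fluorescence is enumerated; a rise in nuclei with high DNA signal marks re-replication.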
KB-3-1 cytotox – qHTS assay for MDR1-selective chemotherapeutics: Primary screen using the parental adenocarcinoma cell KB-3-1; AID 1347075, 2019; 400,000 tested, 1.4% active; Potency, µM (series often up to 46.1 µM), hits mostly cytotoxic; KB-3-1 viability, CellTiter-Glo ATP luminescence, 72 h; note: % is set by controls: 0 for no effect and ±100 for the full control effect; nearly all actives have a fitted effect of over 60% in size
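Screening of KB-3-1 cells (DMEM, 10% FBS, phenol-red free) ran from lowest to highest compound concentration; after 72 h at 37 °C viability was read luminescently and curves fitted.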
* = called active by the depositor; i = inactive; u = inconclusive; x = not tested or not shown; [ ] = dose if it differs, or a comment. Calls come from the whole dose curve; as a rule, active = well fitted curve in the direction sought with a large enough effect; inconclusive = small, poorly fitted or top-dose-only effect, or another doubt; inactive = no such curve, though single readings can be large; an effect the other way counts as inactive or inconclusive. Potency is the fitted concentration of half-maximal effect.

SMILES	MCF10A rereplic	HT1080NT lethal	HT1080 IDH1KD tx	KB-V1 cytotox	SW480 rereplic	KB-3-1 cytotox
Cc1nc(SC(C)C(=O)NCC2CCCO2)c2cc(-c3ccccc3)sc2n1 (stereo not drawn)	12µM*	-9%	u	u	u	u
CCOC(=O)Cc1csc(NC(=O)COc2ccccc2)n1	11%	10µM*	-6%	i	7%	i
COc1ccc(CCN=C(N)NS(=O)(=O)c2ccc(C)cc2)cc1	-4%	1%	-15%	i	x	i
COc1ccc2[nH]c3c(c2c1)CCN1C(=O)C(CC(=O)NCCC2=CCCCC2)C[C@H](C(=O)N2CCOCC2)[C@@]31CCC1CCCC1 (stereo partly drawn)	-9%	10%	3%	i	3%	i
CC(C)Cc1ccc(CN2CCCC(NC(=O)c3cnc4ccccn4c3=O)C2)cc1 (stereo not drawn)	u	-11%	-7%	u	u	16µM*
C/C(=N\NC(=O)CCCNc1ccccc1)c1ccncc1	u	12%	3%	i	-1%	i
COC(=O)C1=C(C)NC(=O)/C1=C\c1cc(C)n(-c2c(C)cccc2C)c1C	5.8µM*	-4%	3%	i	u	i
Oc1[nH]c(N=C2N=c3ccccc3=N2)c2ccccc12	u	u	u	u	16µM*	u
CN(C)S(=O)(=O)c1ccc(C(=O)Nc2nc(-c3ccccc3)c(C(=O)c3ccccc3)s2)cc1	19%	10%	-4%	16µM*	-1%	i
O=C(Nc1ccc(S(=O)(=O)N2CCCc3ccccc32)cc1)C1CCCO1 (stereo not drawn)	2%	0%	-24%	i	1%	i
COc1ccc(OCCn2cc(C=O)c3ccccc32)cc1	u	-12%	-7%	i	-7%	i
Cc1ccccc1-c1nc(CN2CCC(C(=O)NCCc3ccccc3)CC2)c(C)o1	x	x	x	i	x	i
NC(=S)NN=C1CCC2(CCCCC2)CC1	-1%	-2%	9%	i	-8%	i
COc1cccc(C(=O)N=c2sc3cc(S(C)(=O)=O)ccc3n2C)c1	1%	-4%	-3%	i	6.5µM*	i
O=C(CSc1nc2ccccc2c2nc3ccccc3n12)NCc1ccco1	-2%	-22%	-21%	u	-4%	i
Cc1cccc(-c2nc(CS(=O)CC(=O)NCC3CCCO3)c(C)o2)c1 (stereo not drawn)	-3%	3%	11%	i	-3%	i
CCOc1ccc(N2CC(c3nc4ccccc4n3CCCCOc3ccc(OC)cc3)CC2=O)cc1 (stereo not drawn)	x	x	x	u	x	i
O=C(C1=C[C@@H](C2CC2)C[C@@H](OCc2ccc(CO)cc2)O1)N1CCOCC1	8%	29%	9%	i	-11%	i
Cc1ccc(N=Cc2nc(/C=C/c3cccc([N+](=O)[O-])c3)oc2O)cc1	u	22%	7%	16µM*	-4%	i
O=[N+]([O-])c1c(Nc2ccc(O)cc2)cc(Cl)c2nonc12	-8%	9.2µM*	5.8µM*	i	-16%	i
CC(C)(C)n1ncc2c(=O)n(CC(=O)NCc3ccccc3)cnc21	15µM*	16µM*	16µM*	u	21µM*	7.3µM*
O=C1c2ccccc2C(=O)N1CCCCN(C(=O)c1cc([N+](=O)[O-])cc([N+](=O)[O-])c1)c1ccc(Cl)cc1	3%	14%	11%	i	8%	i
Cc1[nH]c(N=Nc2ccccc2)nc1N=Nc1ccccc1	u	-17%	u	u	7.3µM*	18µM*
NC(=S)N/N=C/c1cccc(Br)c1	-7%	0%	-3%	8.2µM*	-4%	u
O=C(O)CCCCn1c(SCC(=O)Nc2ccccc2C(F)(F)F)nc2ccsc2c1=O	-6%	-2%	-1%	i	-3%	i
SMILES	MCF10A rereplic	HT1080NT lethal	HT1080 IDH1KD tx	KB-V1 cytotox	SW480 rereplic	KB-3-1 cytotox
Clc1ccc(CNc2ccc3nnc(-c4ccccc4)n3n2)cc1	-4%	-4%	7%	i	-3%	i
Cc1c(C(=O)Nc2cccc([N+](=O)[O-])c2)csc1-c1ccccc1	u	-12%	-17%	8.2µM*	3%	i
Cc1onc(-c2ccccc2Cl)c1C(=O)Nc1ccc(-c2cn3cccnc3n2)cc1	-3%	1%	-5%	u	0%	i
CCN(CC)c1ccc(/C=N/Nc2nc3ccccc3[nH]2)c(O)c1	18µM*	8.2µM*	6.5µM*	i	2.1µM*	u
Cc1cc(C)c(S(=O)(=O)N2CCOC2CNC(=O)C(=O)NCc2ccncc2)c(C)c1 (stereo not drawn)	9%	-11%	-2%	i	-3%	i
CCOC(=O)c1cc(C#N)c(SC)nc1C	0%	2%	6%	i	-8%[9.22 µM]	i
CCCCN(CCCC)S(=O)(=O)c1ccc2oc(C(=O)N3CCOCC3)c(C)c2c1	2%	2%	-24%	4.6µM*	10%	i
CCCS(=O)(=O)NCc1cn2cccc(C)c2n1	2.6µM*	10%	u	i	10µM*	i
Cc1cc(=O)[nH]c2ccc([N+](=O)[O-])cc12	x	x	x	i	x	i
O=C1c2ccccc2NC(c2cccc(Cl)c2)N1N=C1CCCCCC1 (stereo not drawn)	27%	15%	8%	26µM*	-2%	u
CC(C)C(NC(=O)c1ccc(Cl)cc1)C(=O)NC1=NCCS1 (stereo not drawn)	4%	-1%	0%	21µM*	-7%	i
COc1cc(C2c3cc4c(cc3OC(N3CCCCC3)C2C)OCO4)cc(OC)c1O (stereo not drawn)	u	-10%	-21%	u	u	u
N=c1c(C(=O)NC2CCCCC2)cc2c(=O)n3ccccc3nc2n1CCc1ccccc1	2.6µM*	-1%	2%	i	2.3µM*	i
C[C@H](O)[C@@H]1CN2CCc3c([nH]c4ccc(-c5ccc6c(c5)OCO6)cc34)[C@@H]2C[C@@H]1N(C)C(=O)Nc1ccc(F)cc1	x	u	21µM*	u	x	5.8µM*
